According to PubChem BioAssay:
Active and inactive are the calls of the source. Unless noted, the rule behind the calls is not given here.

Tests used:
[1] = test system: XIP peptide (Xip251-270) binding; experiment: XIP fragment 251-270 binding compounds – biochemical, small-molecule microarray, fluorescence 635/667 nm, 0.1 µg/mL protein, primary screen (AID 1182); settings: fluorescent protein binding, 635 nm, higher = more signal, called active from +8 up or from −8 down
XIP peptide (Xip251-270) = experiment: compounds binding XIP fragment 251-270 – biochemical, small-molecule microarray, fluorescence 635/667 nm, 0.5 µg/mL protein, primary screen (AID 1183); settings: fluorescence 635 nm, higher = more signal
[2] = blood-stage malaria parasite viability loss – strain 3D7, DAPI fluorescence, 100 nL, primary screen (AID 1184);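 note: parasites grown inside human red blood cells in medium with human serum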; settings: P. falciparum 3D7 growth, 3 d, higher = more signal
[3] = biological target: Homeobox protein Hox-A13 (Mus musculus) (UniProt Q62424); experiment: disruptors of Hoxa13 oligonucleotide interaction – biochemical, fluorescence polarization, labeled oligonucleotide, primary screen (AID 1185); settings: Hoxa13:DNA binding, 15 min, higher = more signal, called active from +8 up or from −8 down
[4] = blockers of DNA damage checkpoint Chk1 activation – imaging, HeLa, hydroxyurea, phospho-Chk1 antibody, percent positive cells, primary screen (AID 1186); settings: hydroxyurea-induced phospho-Chk1 immunofluorescence imaging, higher = more signal
[5] = blockers of DNA damage checkpoint Chk1 activation – imaging, HeLa, hydroxyurea, phospho-Chk1 nuclear intensity, primary screen (AID 1187); settings: hydroxyurea-induced phospho-Chk1 immunofluorescence imaging, higher = more signal

Chain of Homeobox protein Hox-A13 (Mus musculus) (Q62424 whole entry, looked up): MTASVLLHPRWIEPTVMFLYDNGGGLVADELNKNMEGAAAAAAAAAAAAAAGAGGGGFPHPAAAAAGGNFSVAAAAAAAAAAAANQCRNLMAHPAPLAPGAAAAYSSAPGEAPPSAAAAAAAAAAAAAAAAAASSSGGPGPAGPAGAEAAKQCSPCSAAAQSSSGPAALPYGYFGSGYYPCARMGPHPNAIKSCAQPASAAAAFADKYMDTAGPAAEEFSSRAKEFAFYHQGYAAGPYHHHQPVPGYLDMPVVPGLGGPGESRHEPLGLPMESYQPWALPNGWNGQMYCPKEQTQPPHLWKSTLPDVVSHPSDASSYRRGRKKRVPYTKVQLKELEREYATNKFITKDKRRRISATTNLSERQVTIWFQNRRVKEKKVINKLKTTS

| Compound | composite z-score [1] | composite z-score (XIP peptide (Xip251-270)) | z-score [2] | z-score [3] | z-score [4] | z-score [5] |
| --- | --- | --- | --- | --- | --- | --- |
| Cc1cccc([C@H]2C[C@H]3C(I)=C[C@@H]2C(=O)[C@]32CO2)c1 | 0.162 (inactive) | -0.452 | 1.22 | -1.53 (inactive) | -0.33 (inactive) | -0.466 (inactive) |
| CC1CC/C=C\[C@H]2OC34C=CCN(CCN5CCOCC5)C(=O)[C@H]3N(C(C)CO)C(=O)[C@@H]4C2C(=O)O1 (some centres undefined) | -0.153 (inactive) | 0.371 | -0.359 | -5.12 (inactive) | 0.16 (inactive) | 0.219 (inactive) |
| [N-]=[N+]=NCc1ccccc1[C@@H]1OC(c2ccc(OCCCO)cc2)=N[C@]1(Cc1ccccc1N=[N+]=[N-])C(=O)NCCN1CCOCC1 | 0.24 (inactive) | 0.878 | -2.45 | -4.64 (inactive) | -0.276 (inactive) | -0.22 (inactive) |
| O=C1OCCC=C[C@H]2OC34C=CCN(c5ccc(Cl)cc5)C(=O)[C@H]3N(CCCCCCO)C(=O)[C@@H]4C12 (some centres undefined) | 0.43 (inactive) | -0.619 | -0.278 | -5.62 (inactive) | -0.301 (inactive) | 0.116 (inactive) |
| COC(=O)[C@@]1(Cc2ccc(F)cc2)[C@H]2c3cc(C(=O)N4CCCC4)n(C)c3C[C@H]2CN1C(=O)c1ccccc1 | 0.125 (inactive) | 0.664 | -0.37 | -6.1 (inactive) | -0.0152 (inactive) | 0.504 (inactive) |
| COCCOC(=O)N1C(=O)[C@@]2(c3cc(C#CCC(C(=O)OC)C(=O)OC)ccc31)[C@H](C(=O)NC[C@H](O)c1ccccc1)[C@H]1C(=O)O[C@H](c3ccccc3)[C@H](c3ccccc3)N1[C@@H]2c1ccc(O)cc1 | 0.363 (inactive) | 0.724 | -1.84 | -1.61 (inactive) | -0.129 (inactive) | -0.117 (inactive) |
| Cc1ccc([C@H]2C(C(=O)O)=C[C@@H](C(C)(C)C)N2S(=O)(=O)c2ccc(C)cc2)cc1 | 0.629 (inactive) | 0.854 | 1.64 | -4.73 (inactive) | 0.695 (inactive) | 0.255 (inactive) |
| COC(=O)[C@@]1(Cc2ccc(OC)cc2)[C@H]2c3cc(C(=O)N4CCCC4)n(Cc4ccc(OC(F)(F)F)cc4)c3C[C@H]2CN1C(=O)c1ccccc1 | 0.931 (inactive) | 0.702 | -1.29 | -2.94 (inactive) | 0.168 (inactive) | 0.569 (inactive) |
| CCCCCN1CC=CC23O[C@@H]4/C=C\CCC(C)OC(=O)C4[C@H]2C(=O)N(CCCCCCO)[C@@H]3C1=O (some centres undefined) | 0.185 (inactive) | 0.459 | 0.162 | -4.71 (inactive) | -0.0032 (inactive) | 0.453 (inactive) |
| NC(=O)N1C(=O)C2C(C1=O)C1C=C(CCCO)C2C(C2CC2)N1Cc1cccc(OC(F)(F)F)c1 (centres undefined) | 0.198 (inactive) | -0.341 | 1.17 | -8.76 (active) | 0.791 (inactive) | 0.384 (inactive) |
| C=CCC(OC(C)=O)[C@@H]1[C@@H](N(Cc2ccc(-c3cccc(C(F)(F)F)c3)o2)C(=O)Cc2ccc(OC)cc2)c2cc(OCCCO)ccc2N1C(=O)Cc1ccc2ccccc2c1 (some centres undefined) | 0.0389 (inactive) | 0.625 | -2.17 | -1.9 (inactive) | 0.162 (inactive) | 0.375 (inactive) |
| CC=CC(O)C1C=CC2C(=O)NC(=O)C2N1Nc1ccccn1 (centres undefined) | 2.39 (inactive) | 0.684 | -0.0521 | -1.1 (inactive) | 0.517 (inactive) | 0.359 (inactive) |
| O=C1O[C@H](c2ccccc2)[C@H](c2ccccc2)N2[C@H]1[C@@H](C(=O)O)[C@]1(C(=O)Nc3ccc(C#CC4(O)CCCCCC4)cc31)[C@H]2c1ccc(O)cc1 | -0.203 (inactive) | 0.194 | 0.361 | -6.61 (inactive) | -0.308 (inactive) | -0.307 (inactive) |
| O=C1N(CCS(=O)(=O)c2ccccc2)Cc2ccccc2[C@@H]2OC(c3ccc(OCCCO)cc3)=N[C@]12CCS(=O)(=O)c1ccccc1 | 1.25 (inactive) | 0.86 | -2.1 | 0.71 (inactive) | 0.367 (inactive) | 0.793 (inactive) |
| O=C(N1CCOCC1)[C@@]1(CCS(=O)(=O)c2ccccc2)N=C(c2ccc(OCCCO)cc2)O[C@H]1c1ccccc1 | 1.79 (inactive) | 0.747 | -1.39 | -5.53 (inactive) | 0.0192 (inactive) | 0.249 (inactive) |
| CC1CC/C=C\[C@H]2OC34C=CCN(C(C)(C)C)C(=O)[C@H]3N(C(CO)C(C)C)C(=O)[C@@H]4C2C(=O)O1 (some centres undefined) | 1.27 (inactive) | -0.142 | -0.459 | -5.73 (inactive) | 0.015 (inactive) | 0.277 (inactive) |
| C=C(COC)/C(=C/C[C@@H](OC(C)=O)c1ccc(CO)o1)c1cc(C(=O)OC)ccc1OC | 0.824 (inactive) | 0.147 | 0.0394 | -4.84 (inactive) | -1.06 (inactive) | -1.26 (inactive) |

| Compound | composite z-score [1] | composite z-score (XIP peptide (Xip251-270)) | z-score [2] | z-score [3] | z-score [4] | z-score [5] |
| --- | --- | --- | --- | --- | --- | --- |
| C=CCNC(=O)[C@H]1[C@@H]2C(=O)O[C@@H](c3ccccc3)[C@@H](c3ccccc3)N2[C@@H](c2ccc(OCCO)cc2)[C@]12C(=O)N(C(=O)OCCOC)c1ccc(C#Cc3ccc(OC)cc3)cc12 | 0.0294 (inactive) | 0.719 | -2.38 | 4.25 (inactive) | -0.499 (inactive) | -0.744 (inactive) |
| CCOC(=O)C[C@H]1[C@H](OC(=O)c2ccccc2-c2ccccc2)[C@@H](NC(=O)c2ccc3ccccc3n2)c2cc(OCCCO)ccc2N1C(=O)c1ccccc1 | 0.428 (inactive) | 0.04 | -1.66 | -2.46 (inactive) | 0.342 (inactive) | 0.6 (inactive) |
| CN1C(=O)[C@@]2(Cc3ccccc3)N=C(c3ccc(OCCCO)cc3)O[C@H]2c2ccccc21 | 1.11 (inactive) | 0.687 | -2.26 | -4.01 (inactive) | -0.632 (inactive) | -0.864 (inactive) |
| COCC(=C=CC[C@@H](O)c1ccc(OCCO)cc1)CCO | 0.474 (inactive) | 0.429 | -1.46 | -3.22 (inactive) | -0.321 (inactive) | 0.301 (inactive) |
| C=C[C@H](C)[C@H](OC(=O)Nc1ccc(OC)cc1)c1ccc(OCCO)cc1 | 0.526 (inactive) | -0.0503 | -1.15 | -4.59 (inactive) | -0.806 (inactive) | -0.261 (inactive) |
| CC(C)CNC(=O)[C@@]1(c2ccc([N+](=O)[O-])cc2)CC(=O)N(C2CCCCC2)[C@@H]1c1ccc(CO)cc1 | 0.32 (inactive) | 0.104 | -0.672 | -2.24 (inactive) | 0.0803 (inactive) | 0.515 (inactive) |
| O=C1C[C@@](C(=O)NCC(F)(F)F)(c2ccc([N+](=O)[O-])cc2)[C@@H](c2ccc(CO)cc2)N1CC12CC3CC(CC(C3)C1)C2 | 1.13 (inactive) | 0.709 | -1.43 | -4.42 (inactive) | -0.123 (inactive) | -0.661 (inactive) |
| COC(=O)[C@@]1(Cc2ccc(F)cc2)[C@H]2c3cc(C(=O)N(C)C)n(Cc4c(CO)[nH]cc(C)c4=O)c3C[C@H]2CN1C(=O)c1ccccc1 | 0.493 (inactive) | -0.0903 | -1.81 | -5.02 (inactive) | 0.815 (inactive) | 0.493 (inactive) |
| COC(=O)C(CC#Cc1ccc2c(c1)[C@]1(C(=O)N2)[C@H](c2ccc(OCCO)cc2)N2[C@H](c3ccccc3)[C@H](c3ccccc3)OC(=O)[C@H]2[C@@H]1C(=O)N1CCN(c2ncccn2)CC1)C(=O)OC | 0.398 (inactive) | 0.775 | -2.2 | 0.338 (inactive) | -0.0604 (inactive) | -0.282 (inactive) |
| Cc1ccccc1C(O)C1C=CC2C(=O)NC(=O)C2N1Nc1ccc(Cl)cc1Cl (centres undefined) | 3.24 (inactive) | 0.693 | 0.254 | -5.08 (inactive) | 0.165 (inactive) | -0.016 (inactive) |
| CN(C)C(=O)[C@@]1(Cc2ccccc2)COC(c2ccc(OCCCO)cc2)=N1 | 0.205 (inactive) | 0.845 | -0.627 | -6.02 (inactive) | -1.01 (inactive) | -1.03 (inactive) |
| NC(=O)[C@@H]1[C@H]2C(=O)O[C@H](c3ccccc3)[C@H](c3ccccc3)N2[C@H](c2ccc(OCCO)cc2)[C@@]12C(=O)Nc1ccc(C#CCCO)cc12 | 0.198 (inactive) | 0.808 | 0.195 | -4.88 (inactive) | -0.504 (inactive) | -0.804 (inactive) |
| COC(=O)c1c2oc(c1C(=O)OC)C(=O)N1CCC[C@H]1Cn1nncc1CN(Cc1ccccc1)C(=O)N[C@H](CO)CC2 | -0.0783 (inactive) | 0.59 | -0.414 | -3.78 (inactive) | 0.159 (inactive) | 0.306 (inactive) |
| C=C/C=C/[C@@H]1C(=C)CN([C@@H](Cc2ccccc2)C(=O)OC)[C@H]1[C@@H](O)Cc1ccccc1 | 0.661 (inactive) | 0.58 | 0.135 | -1.8 (inactive) | -0.176 (inactive) | 0.221 (inactive) |
| Cc1ccc(S[C@]2(C(=O)NC(C)C)CC(=O)N(C(C)C)[C@@H]2c2ccc(CO)cc2I)cc1 | 0.317 (inactive) | 0.101 | -2.02 | -2.58 (inactive) | 0.0841 (inactive) | 0.925 (inactive) |
| C[C@]1(C(=O)NCCN2CCOCC2)c2ccccc2C(=O)N(Cc2cc(F)cc(C(F)(F)F)c2)[C@H]1c1ccc(CO)cc1 | 1.14 (inactive) | 0.826 | -0.736 | -3.91 (inactive) | -0.69 (inactive) | -0.691 (inactive) |
| CN1C(=O)[C@@H]2[C@@H](CC(COc3ccccc3)=C([C@H](O)CCc3ccccc3)[C@@H]2CO)C1=O | -0.221 (inactive) | 0.365 | -0.0804 | -6.39 (inactive) | -1.25 (inactive) | -1.34 (inactive) |
